VLA-4 inh = inhibition in a human VLA-4 binding assay; P13612; VLA-4 expressing cells, ligand binding flow cytometry; inhibition, % (about 7 µM as worked out from the volumes in the protocol); 330,000 compounds, 0.2% hits; in the data active means inhibition above about 50%
RPL19A TOR yeast = modulators of TOR pathway RPL19A-GFP in S. cerevisiae. S. cerevisiae RPL19A-GFP strain, flow cytometry, 3 h; active compounds read low. percent response vs DMSO, % at 10 µM. 330,000 compounds, 0.3% hits;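 active means percent response vs DMSO below 50%; inconclusive means fewer than 70 events counted for the yeast strain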;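 further: median channel GFP fluorescence of the barcoded RPL19A-GFP strain; lower means less RPL19A-GFP as with rapamycin TOR inhibition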
MEP2 TOR yeast = alters MEP2-GFP fluorescence in TOR pathway yeast screen. S. cerevisiae MEP2-GFP strain, flow cytometry GFP, 3 h; 100% = DMSO control level. GFP response vs DMSO, % at 10 µM. 330,000 compounds, 0.51% hits. AID 2016;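 active means GFP response versus DMSO above a set limit, roughly screen mean plus 3 SD, cut at about 180% in these data; inconclusive means fewer than 70 cells counted for a yeast strain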;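 further: median GFP fluorescence of the barcode-gated MEP2-GFP cells per well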
AGP1-GFP MLPCN = modulators of TOR pathway AGP1-GFP in S. cerevisiae; S. cerevisiae AGP1-GFP multiplex flow cytometry, 3 h; GFP as percent of DMSO wells; GFP response vs DMSO, % at 10 µM; 320,000 compounds, 0.02% hits; AID 2066;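 active means GFP response relative to DMSO above a set limit, near screen average plus 3 SD, cut at about 150% in these data; inconclusive means fewer than 70 cells counted for the yeast strain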;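 further: median GFP channel fluorescence of the gated AGP1 strain per well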
LAP4-GFP MLPCN = modulators of TOR pathway LAP4-GFP in S. cerevisiae; GFP response vs DMSO, % at 10 µM; 320,000 compounds, 0.34% hits; S. cerevisiae LAP4-GFP multiplex, flow cytometry GFP, 3 h; median GFP as percent of DMSO wells; AID 2023;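 active means GFP response vs DMSO above a set limit, about the screen mean plus 3 SD, cut at about 150% in these data; inconclusive means under 70 cell events counted for the yeast strain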
CIT2 TOR yeast = modulators of TOR pathway CIT2-GFP in S. cerevisiae | S. cerevisiae CIT2-GFP strain, flow cytometry, 3 h; 100 means same as DMSO wells | GFP response vs DMSO, % at 10 µM | 320,000 compounds, 0.065% hits;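 active means GFP response relative to DMSO above a set limit, near the screen mean plus 3 SD, cut at about 150% in these data; inconclusive means Fewer than 70 cells measured for a yeast strain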;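 further: ratio of well median GFP fluorescence to mean of DMSO wells on the plate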
A number is an active result; n = inactive; u = inconclusive; x = not tested or not shown; [ ] = another dose, or the depositor's remark. Only some compounds are listed: those with a hit (about 1.1% of all), similar ones and a draw of the others.

SMILES	VLA-4 inh	RPL19A TOR yeast	MEP2 TOR yeast	AGP1-GFP MLPCN	LAP4-GFP MLPCN	CIT2 TOR yeast
COc1ccccc1CNC(=O)CN1C(=O)COc2ccc(S(=O)(=O)N3CCCCC3)cc21	n	n	n	n	n	n
CCOC(=O)c1c(-c2ccco2)csc1NC(=O)COC(=O)c1cnc(C)cn1	n	n	n	n	n	n
CC(C)(C)C1=CC=C(C(C)(C)C)C(=O)C1=O	n	n	n	n	175	n
COc1cc(/C=N/NC(=O)C(=O)NCc2ccco2)cc(Cl)c1O	n	n	177.7[may fluoresce violet]	u	n	u
O=C(O)COc1c(-c2ccc(Cl)cc2)oc2ccccc2c1=O	n	n	n	n	167	n
O=C(Nc1ccccc1)Nc1cccc(C(F)(F)F)c1	n	n	n	n	n	n
COc1ccccc1C(C)NC(=O)c1cc(=O)[nH]c2ccccc12 (stereo not drawn)	n	n	194[may fluoresce violet]	n	n	u
CCC(C)(C)C1CCc2[nH]nc(C(=O)NC(C)C)c2C1 (stereo not drawn)	n	n	n	n	n	n
Nc1nc(-c2ccc3c(c2)CCCC3)c(CC(=O)O)s1	n	32[may fluoresce violet]	719[may fluoresce violet]	n	n	u
CCC(c1nnnn1C(C)(C)C)N(Cc1ccco1)Cc1cc2cccc(C)c2[nH]c1=O (stereo not drawn)	n	n	350.1[may fluoresce violet]	u	n	u
CCOC(=O)c1cccc(Nc2nc(C)cc(C)n2)c1	n	n	n	n	n	n
Nc1ccc(S(N)(=O)=O)cc1	n	n	n	n	n	n
Fc1ccc(N2CCN(c3cnc4ccccc4n3)CC2)cc1	n	n	n	n	n	n
O=C(O)c1ccc(N/N=C/c2c(F)cccc2Cl)cc1	n	n	n	n	154.0	n
N=c1c(C(=O)NCc2ccccc2)cc2c(=O)n3ccccc3nc2n1CCCN1CCOCC1	n	14.5[may fluoresce violet]	231.2[may fluoresce violet]	u	n	u
COCC(C)OC(=O)/C(C#N)=C\c1coc2ccc(C)cc2c1=O (stereo not drawn)	n	n	303[may fluoresce violet]	n	n	u
O=C(O)c1ccccc1C1=Nc2ccc(O)cc2Oc2cc(O)ccc21	n	x	260[may fluoresce violet]	n	n	u
CCC(=O)OC1(C)C(=O)C=C2C=C(c3ccc(C#N)cc3)OC=C2C1=O (stereo not drawn)	n	n	189[may fluoresce violet]	n	n	u
CCOc1cccc(-c2cc(-c3n[nH]c(=S)n3CC)c3ccccc3n2)c1	n	45[may fluoresce violet]	268[may fluoresce violet]	u	u	u
CC1CN(S(=O)(=O)c2cc(C(=O)NCCC3=CCCCC3)ccc2Cl)CC(C)O1 (stereo not drawn)	n	n	n	n	n	n
O=C(O)CSc1nnc(-c2cccc(S(=O)(=O)N3CCOCC3)c2)n1-c1cccc(Cl)c1	n	25.8[may fluoresce violet]	u	u	u	u
COC(=O)c1ccc(/C=N/OCC(=O)NCCc2ccc(OC)c(OC)c2)cc1	n	n	305.9	n	n	n
CCCN1C(=O)c2cc(C(=O)Nc3ccc(OC)c(OC)c3)ccc2C1Nc1ccc(OC)c(OC)c1 (stereo not drawn)	n	n	n	n	n	n
O=C(CSc1ccc2nnc(-c3cccnc3)n2n1)Nc1ccccc1C(F)(F)F	n	n	n	n	n	x
CCN(CCO)C(=O)c1ccc2nc(Cc3cccc(Cl)c3)oc2c1	n	n	n	n	n	n
CCOC(=O)c1c(C)[nH]c(C(=O)COC(=O)c2cccnc2Cl)c1C	n	n	n	n	n	n
CCC(CC)C(=O)NCc1ccc(OC)cc1	n	n	n	n	n	n
CCOc1ccc(Nc2nc(N)c([N+](=O)[O-])c(N3CCOCC3)n2)cc1	n	n	n	n	n	n
COc1cccc(C2CC(=O)Nc3cc4c(cc32)CCC4)c1 (stereo not drawn)	n	n	n	n	n	n
CSCCC(NC(=O)c1ccccc1)C(=O)NCCc1ccc2c(c1)OCCO2 (stereo not drawn)	n	n	n	n	n	n
